# According to PubChem BioAssay AID1508601 (ICCB-Longwood Screening Facility, Harvard Medical School, 2020):
# About 85 (1%) of roughly 5,700 compounds were called active. This is one part of a sample in which actives are shown more often than they occur. Cut-off read from the data, not from the text of the source: active = p53-positive nuclei above about 36% (passing the limit was not always enough); inactive = the rest. Peptide text beside a SMILES is read from it.
# Tests used:
# [1] = nuclear p53 accumulation, HPV+ cells – imaging, p53-positive nuclei imaging, 24 h, 48 h (AID 1508601); details: 24/48 h
# [2] = target: Cellular tumor antigen p53 (Homo sapiens) (UniProt P04637); assay: as above; details: 24/48 h, stronger effect = higher value
# [3] = measured here: cell number at 24 h, Library stock concentration: 80 uM
# [4] = measured here: cell number at 24 h, Library stock concentration: 400 uM
# [5] = measured here: cell number at 24 h, Library stock concentration: 2 mM
# [6] = measured here: cell number at 24 h, Library stock concentration: 10 mM
# [7] = measured here: cell number at 48 h, Library stock concentration: 80 uM
# [8] = measured here: cell number at 48 h, Library stock concentration: 400 uM
# [9] = measured here: cell number at 48 h, Library stock concentration: 2 mM
# [10] = measured here: cell number at 48 h, Library stock concentration: 10 mM
# [11] = Library stock concentration: 80 uM
# [12] = Library stock concentration: 400 uM
# [13] = Library stock concentration: 2 mM
# [14] = Library stock concentration: 10 mM
# [15] = measured here: p53 positive nuclei at 24 h, Library stock concentration: 80 uM
# [16] = measured here: p53 positive nuclei at 24 h, Library stock concentration: 400 uM
# [17] = measured here: p53 positive nuclei at 24 h, Library stock concentration: 2 mM
# [18] = measured here: p53 positive nuclei at 24 h, Library stock concentration: 10 mM
# [19] = measured here: cell number at 24 h, Library stock concentration: 3.33 mM
# [20] = measured here: cell number at 48 h, Library stock concentration: 3.33 mM
# [21] = Library stock concentration: 3.33 mM
# [22] = measured here: p53 positive nuclei at 24 h, Library stock concentration: 3.33 mM
# Cellular tumor antigen p53 (Homo sapiens), sequence (P04637 whole entry, looked up): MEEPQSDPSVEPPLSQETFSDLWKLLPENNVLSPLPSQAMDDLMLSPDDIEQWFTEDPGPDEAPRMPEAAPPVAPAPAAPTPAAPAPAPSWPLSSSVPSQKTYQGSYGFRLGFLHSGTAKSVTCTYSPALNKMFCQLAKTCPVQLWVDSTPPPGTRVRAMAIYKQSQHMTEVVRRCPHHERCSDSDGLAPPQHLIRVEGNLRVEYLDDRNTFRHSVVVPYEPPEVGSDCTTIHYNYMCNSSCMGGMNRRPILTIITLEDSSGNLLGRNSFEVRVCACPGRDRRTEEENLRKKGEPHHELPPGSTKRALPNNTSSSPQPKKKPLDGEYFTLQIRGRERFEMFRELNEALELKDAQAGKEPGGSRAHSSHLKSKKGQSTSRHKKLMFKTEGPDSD
compound,measurement,setting,value
CC(C)C(N)C(=O)NC(Cc1ccccc1)C(=O)O (centres undefined),"nuclei count, normalised",[1]; [3],118%
same,"nuclei count, normalised",[1]; [4],113%
same,"nuclei count, normalised",[1]; [5],112%
same,"nuclei count, normalised",[1]; [6],113%
same,"nuclei count, normalised",[1]; [7],107%
same,"nuclei count, normalised",[1]; [8],100%
same,"nuclei count, normalised",[1]; [9],103%
same,"nuclei count, normalised",[1]; [10],102%
same,"p53-positive nuclei, normalised",[2]; [11],-0.188% (inactive)
same,"p53-positive nuclei, normalised",[2]; [12],0.0868% (inactive)
same,"p53-positive nuclei, normalised",[2]; [13],-0.0686% (inactive)
same,"p53-positive nuclei, normalised",[2]; [14],-0.0304% (inactive)
same,"p53-positive nuclei, normalised",[2]; [15],-0.0726%
same,"p53-positive nuclei, normalised",[2]; [16],-0.0759%
same,"p53-positive nuclei, normalised",[2]; [17],0.0367%
same,"p53-positive nuclei, normalised",[2]; [18],-0.118%
COCC(NC(=O)c1cnc(C)s1)C(=O)NC(COC)C(=O)NC(Cc1ccccc1)C(=O)C1(C)CO1 (centres undefined),"nuclei count, normalised",[1]; [19],50.4%
same,"nuclei count, normalised",[1]; [20],40.7%
same,"p53-positive nuclei, normalised",[2]; [21],96.5% (active)
same,"p53-positive nuclei, normalised",[2]; [22],116%
CC(C)CC(CC(=O)NO)C(=O)NC(Cc1ccc2ccccc2c1)C(=O)NC(C)C(=O)NCCN (centres undefined),"nuclei count, normalised",[1]; [19],109%
same,"nuclei count, normalised",[1]; [20],104%
same,"p53-positive nuclei, normalised",[2]; [21],0.0444% (inactive)
same,"p53-positive nuclei, normalised",[2]; [22],-0.208%
COC(=O)[C@H](Cc1ccccc1)NC(=O)[C@@H](N)CC(=O)O (H-Asp-Phe-OMe),"nuclei count, normalised","[1]; measured here: cell number at 24 h, concentration not given here",91.1%
same,"nuclei count, normalised","[1]; measured here: cell number at 48 h, concentration not given here",92%
same,"p53-positive nuclei, normalised",[2]; concentration not given here,-0.024% (inactive)
same,"p53-positive nuclei, normalised","[2]; measured here: p53 positive nuclei at 24 h, concentration not given here",-0.251%
CC(C)CC(C(=O)NC(Cc1ccc(OCc2ccccc2)cc1)C(=O)NC(C)(C)C)N(C)Cc1ccc(C(C)(C)C)cc1 (centres undefined),"nuclei count, normalised",[1]; [3],108%
same,"nuclei count, normalised",[1]; [4],108%
same,"nuclei count, normalised",[1]; [5],110%
same,"nuclei count, normalised",[1]; [6],113%
same,"nuclei count, normalised",[1]; [7],103%
same,"nuclei count, normalised",[1]; [8],105%
same,"nuclei count, normalised",[1]; [9],103%
same,"nuclei count, normalised",[1]; [10],109%
same,"p53-positive nuclei, normalised",[2]; [11],0.116% (inactive)
same,"p53-positive nuclei, normalised",[2]; [12],-0.221% (inactive)
same,"p53-positive nuclei, normalised",[2]; [13],0.074% (inactive)
same,"p53-positive nuclei, normalised",[2]; [14],-0.262% (inactive)
same,"p53-positive nuclei, normalised",[2]; [15],-0.0604%
same,"p53-positive nuclei, normalised",[2]; [16],-0.22%
same,"p53-positive nuclei, normalised",[2]; [17],-0.108%
same,"p53-positive nuclei, normalised",[2]; [18],-0.169%
